Laboratory results as given in PubChem BioAssay (NCI).
This is part of a sample that, as a whole, favours compounds with a hit. Of some 79,000 tested, about 15% had one in any assay. Activity calls are given as the source filed them. Rule as the data show it: active = growth inhibition above about 70%; inactive = the rest.

Tests used:
[1] = NCI Yeast Anticancer Drug Screen. Data for the rad50 strain (AID 155);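 also: 0% = growth of vehicle-only cultures of the same strain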; settings: S. cerevisiae rad50 strain growth inhibition; at 50.0 µM; active compounds read high
Outline: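 A DNA repair-deficient yeast mutant serves as the test organism; compound-induced growth inhibition is calculated against vehicle-treated cells.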

[2] = NCI Yeast Anticancer Drug Screen. Data for the mec2-1 strain (AID 157); settings: S. cerevisiae mec2-1 strain, at 50.0 µM, active compounds read high
Outline: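 Mutant yeast (mec2-1) grown with compound; growth inhibition relative to vehicle control reported.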

[3] = NCI Yeast Anticancer Drug Screen. Data for the sgs1 mgt1 strain (AID 161);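 also: 0% = growth of cultures given vehicle only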; settings: S. cerevisiae sgs1 mgt1 strain, at 50.0 µM, active compounds read high
Outline: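 This yeast growth screen uses a strain with defined DNA-repair lesions; compound-treated growth is compared with vehicle-treated growth.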

[4] = NCI Yeast Anticancer Drug Screen. Data for the cln2 rad14 strain (AID 165);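 also: 0% = growth equal to vehicle treated cultures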; settings: S. cerevisiae cln2 rad14 strain, at 50.0 µM, active compounds read high
Outline: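 Readout is yeast growth inhibition versus vehicle-treated controls, using a strain with cln2 and rad14 alterations exposed to compound.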

[5] = NCI Yeast Anticancer Drug Screen. Data for the bub3 strain (AID 167); settings: S. cerevisiae bub3 mutant strain, at 50.0 µM, active compounds read high
Outline: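 Inhibition values come from growth of compound-treated mutant yeast normalised to vehicle-treated controls.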

[6] = NCI Yeast Anticancer Drug Screen. Data for the mlh1 rad18 strain (AID 175); settings: S. cerevisiae mlh1 rad18 strain growth inhibition; at 50.0 µM; active compounds read high
Outline: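 Genetically defined yeast (DNA repair-deficient) exposed to compounds; growth inhibition determined relative to vehicle.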

Measured: growth inhibition

CN(N)c1nc2c(N)ncnc2n1C1OC(CO)C(O)C1O (stereo not drawn)
inactive: [1] 25.9% | [2] 24.1% | [3] 30.6% | [4] 13.8% | [5] 30% | [6] 48.3%

COC1(OC)OC(c2ccc([N+](=O)[O-])cc2)=C(c2ccc([N+](=O)[O-])cc2)OC1(OC)OC
inactive: [1] 56% | [2] 49.9% | [3] 38.5% | [4] 57.4% | [5] 49% | [6] 37.9%

CCOC(=O)Nc1c(O)cccc1N1CCOCC1
inactive: [1] -14.1% | [2] 6.65% | [3] 25.9% | [4] -12.1% | [5] 7.4% | [6] -1.25%

O=C(O)c1ccc2c(c1)S(=O)(=O)c1ccccc1C2=O
inactive: [1] 14.1% | [2] 17.5% | [3] -3.8% | [4] 9.6% | [5] 23.9% | [6] 17.1%

COc1ccc(NC(=S)Nc2ccccc2)cc1
inactive: [1] 4.8% | [2] -36.8% | [3] -22.6% | [4] -46.9% | [5] -21.8% | [6] -8.4%

COC(=O)c1ccc(O)c(CN(C)C)c1
inactive: [1] 26.6% | [2] -10.6% | [3] 6.6% | [4] 3.4% | [5] -15.1% | [6] 18.8%

COC(=O)C(C)S(=O)(=O)O (stereo not drawn)
inactive: [1] -12.2% | [2] -2.5% | [3] 9.35% | [4] -80.5% | [5] 2.9% | [6] 0.3%

CN1C(=O)NC(C)(CCOCc2ccccc2)C1=O (stereo not drawn)
inactive: [1] 8.85% | [2] 0.45% | [3] 0.25% | [4] -1.25% | [5] 6.65% | [6] 8.65%

Cc1cc(O)cc2oc(=O)ccc12
inactive: [1] -34.4% | [2] -23.4% | [3] -9.9% | [4] -11.7% | [5] -11.7% | [6] -15.2%

O=C(NCc1cccc2ccccc12)Nc1ccccc1Cl
inactive: [1] 4.9% | [2] 36.1% | [3] 10.3% | [4] -6.55% | [5] 27% | [6] 30%

C=CCNC(=O)/C=C/C
inactive: [1] 1.95% | [2] 0.65% | [3] -2.1% | [4] 1.8% | [5] 9.75% | [6] -4.35%

COC1(OC)CCC2C1C1CCC(OC)(OC)C21 (stereo not drawn)
inactive: [1] 1.7% | [2] -3.35% | [3] 11.3% | [4] 8.75% | [5] 3.4% | [6] -17.4%

CC(=O)OCC1OC(Nc2[nH]c(=O)n(C)c(=O)c2C=O)C(OC(C)=O)C(OC(C)=O)C1OC(C)=O (stereo not drawn)
inactive: [1] 2.5% | [2] 9.4% | [3] 6.7% | [4] 9.15% | [5] -0.4% | [6] 3.95%

O=C(CCc1ccc(O)c(O)c1)NCCc1cc(OCc2ccccc2)cc(OCc2ccccc2)c1
active: [1] 83.9% | [2] 88.4% | [3] 83.2% | [4] 87.5% | [5] 82.2% | [6] 73.1%

CCCCCCCCCCCCOP(=O)(O)OP(=O)(O)OCC1OC(n2cc(C)c(=O)[nH]c2=O)CC1O (stereo not drawn)
inactive: [1] 35.4% | [2] 13.9% | [3] 47% | [4] 14.7% | [5] 14.4% | [6] 7.55%

C[C@H](C(O)CC(=O)C(C)(C)O)[C@H]1CC[C@@]2(C)[C@@H]3CC[C@H]4C(C)(C)[C@@H](OC5OC(COC6OC(CO)C(O)C(O)C6O)C(O)C(O)C5O)CC[C@]4(C)C3=CC[C@]12C (stereo partly drawn)
inactive: [1] -12.7% | [2] -19.3% | [3] -20.2% | [4] -0.05% | [5] -23.4% | [6] -75.8%

CN(C)c1ncnc2c1cnn2-c1ccc(Cl)cc1
inactive: [1] -6.15% | [2] -6.2% | [3] -9.3% | [4] -36.6% | [5] -0.95% | [6] -8.45%

CCCCNC(=O)C(CCCC)C(CCC)(CCC)CCCC (stereo not drawn)
inactive: [1] -21.4% | [2] -13% | [3] -16.5% | [4] -35.8% | [5] 55.3% | [6] 3.55%

CCOC(=O)C(=O)C1CCCC(C)C1=O (stereo not drawn)
inactive: [1] 16% | [2] 11.8% | [3] -16.6% | [4] -43.1% | [5] 10.8% | [6] 1.05%

NC1=NC(c2ccccc2)C2=C(N1)C(=O)N(Cc1ccccc1)C2 (stereo not drawn)
inactive: [1] 5.65% | [2] -6.25% | [3] -0.8% | [4] -18.9% | [5] -16.8% | [6] 3.15%

O=C1OC(=O)c2ccc(SCC(O)CCl)c3cccc1c23 (stereo not drawn)
active: [1] 99.4% | [2] 99.5% | [3] 98.7% | [4] 95.8% | [5] 98.9% | [6] 99.2%

N#Cc1ccc(NC(=NCC(=O)O)Nc2ccc3ccccc3c2)cc1
inactive: [1] -16.2% | [2] -30.6% | [3] -14.6% | [4] 25.8% | [5] -26.3% | [6] 8.25%

C/C(=N/S(=O)(=O)c1ccc(C)c(C)c1)OC(C)C
inactive: [1] 2.6% | [2] 6.9% | [3] 7.95% | [4] -55.1% | [5] 13.1% | [6] -1.2%

COC1CCC(/C(C#N)=C/C2CCC(OC)C(OC)C2)CC1 (stereo not drawn)
inactive: [2] 66.8% | [4] -8.7% | [5] 68.8% | [6] 63%
active: [1] 77.1% | [3] 77.7%

CCOc1ccccc1NC(=O)Nc1ccccc1Cl
inactive: [1] -0.1% | [2] -2.15% | [3] 23.1% | [4] -18.3% | [5] 7.5% | [6] 21.3%

CCOC(=O)/C(C=Nc1c(C)n(C)n(-c2ccccc2)c1=O)=C(/C)O
inactive: [1] 19.7% | [2] 10.7% | [3] 11.7% | [4] 27.5% | [5] 10.8% | [6] 23.6%

CCCOc1nc(N)c2cnn(C3CCCCO3)c2n1 (stereo not drawn)
inactive: [1] -14.9% | [2] -25.5% | [3] 8.05% | [4] 16.1% | [5] 14.2% | [6] -9.25%

N#CC(=C1C=CC(=NO)C=C1)c1ccc(Cl)cc1
inactive: [1] -0.05% | [2] 2.5% | [3] 8.3% | [4] -124% | [5] 20.9% | [6] 1.9%

CN(C)CCC(c1ccccc1)c1ccccc1
inactive: [1] -22.4% | [2] -2.85% | [3] 13.7% | [4] -13.6% | [5] 14.7% | [6] -5.8%

CC1CCCC(C)(c2ccccc2)/C1=N\Nc1ccc([N+](=O)[O-])cc1[N+](=O)[O-] (stereo not drawn)
inactive: [1] 36.2% | [2] 13.9% | [3] 9.65% | [4] 18% | [5] 2.1% | [6] 29.9%

O=C(SCc1ccccc1)N(c1ccccc1)c1ccccc1
inactive: [1] -0.55% | [2] 11.9% | [3] 0% | [4] 22.4% | [5] 12.4% | [6] 5.3%

CC1(c2ccc3cccc(F)c3c2)OC(=O)c2ccccc21 (stereo not drawn)
inactive: [1] 2% | [2] 1.65% | [3] -2.95% | [4] -68.8% | [5] -4.25% | [6] -12.7%

COC(=O)c1c2c(cc3c1CC1(C3)Cc3cc4c(c(C(C)=O)c3C1)CCC4)C=CC2 (stereo not drawn)
inactive: [1] 0.15% | [2] -12.3% | [3] -26.1% | [4] 1.35% | [5] -5.75% | [6] -22.6%

c1ncn(Sn2cncn2)n1
inactive: [1] -13.2% | [2] -6.9% | [3] -4.25% | [4] -23.8% | [5] -5.9% | [6] -0.85%

CCCCCCn1c(=O)cc2n(c1=O)CCC2
inactive: [1] 30% | [2] 11.3% | [3] 22.1% | [4] 11.1% | [5] 3.5% | [6] -3.4%

CC(=O)NC1CON(C(C)=O)C1=O (stereo not drawn)
inactive: [1] 2.75% | [2] 0.65% | [3] -9.85% | [4] -54.4% | [5] 2.7% | [6] -6.75%

CN(c1ccc(Cl)cc1)S(=O)(=O)c1ccc([N+](=O)[O-])cc1
inactive: [1] -13.2% | [2] -23.5% | [3] 23.4% | [4] 32.4% | [5] 38% | [6] -5.9%

S=C1SC(=Nc2ccccc2)C(=Nc2ccccc2)N1c1ccc2ccccc2c1
inactive: [1] 8.2% | [2] 8.75% | [3] 28.5% | [4] 12.8% | [5] 27.9% | [6] 24.1%
